Shiga inhibitor – A qHTS for Small Molecule Inhibitors of Shiga Toxin; Vero cells, Shiga toxin protein synthesis inhibition reporter; inhibition, % at 38.7 µM; 290,000 tested, 9.2% active; in the data active = inhibition mostly above about 28%, no sharp cut-off; inactive = mostly below about 43%; note: 0% is about no effect
RE007 growth inh – qHTS Assay for Inhibitors of the HIV-1 protein Vpr; AID 651644, 2012; S. pombe RE007 Vpr strain, BacTiter-Glo ATP luminescence, 24 h; 360,000 tested, 0.21% active; Potency, µM (top dose mostly 92.2 µM), for inactives: top-dose activity change, negative = less growth, actives largely listed as inhibitors; active = well fitted falling curve with a large enough effect; inconclusive = small, poorly fitted or top-dose-only effect; inactive = no such curve, though single readings can be large or run the other way; note: potency is the fitted concentration of half-maximal effect; % is set by controls: 0 for no effect and ±100 for the full control effect; nearly all actives have a fitted effect of over 50% in size
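Fission yeast RE007 carrying one integrated HIV-1 vpr copy, seeded at OD 0.01 in PMG+AL medium with 23 nL pinned compound. Grown 24 h at 30 degrees; viability read by BacTiter-Glo luminescence after 5 min.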
LmPK inh – qHTS Assay for Inhibitors of Leishmania Mexicana Pyruvate Kinase (LmPK) | Q27686 | purified LmPK, Kinase-Glo ATP luminescence, 1 h | 290,000 tested, 0.37% active | Potency, µM (doses to about 57.5 µM), for inactives: at the highest dose activity change, negative = inhibition, usual class: inhibitors; note: potency is the fitted concentration of half-maximal effect; % is set by controls: 0 for no effect and ±100 for the full control effect
Target sequence (Q27686 whole entry, looked up): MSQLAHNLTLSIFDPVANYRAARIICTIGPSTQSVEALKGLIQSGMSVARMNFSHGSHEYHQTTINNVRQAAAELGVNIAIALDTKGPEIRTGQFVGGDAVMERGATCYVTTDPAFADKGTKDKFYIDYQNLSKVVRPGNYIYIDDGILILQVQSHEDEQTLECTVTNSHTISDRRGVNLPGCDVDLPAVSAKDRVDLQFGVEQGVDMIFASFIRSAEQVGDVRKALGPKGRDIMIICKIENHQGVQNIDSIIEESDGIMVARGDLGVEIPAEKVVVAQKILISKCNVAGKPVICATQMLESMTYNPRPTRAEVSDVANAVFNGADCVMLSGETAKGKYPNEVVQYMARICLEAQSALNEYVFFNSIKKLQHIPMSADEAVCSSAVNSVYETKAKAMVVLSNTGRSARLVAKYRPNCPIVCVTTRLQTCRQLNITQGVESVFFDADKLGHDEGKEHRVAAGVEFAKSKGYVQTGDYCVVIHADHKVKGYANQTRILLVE
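qHTS format; LmPK 0.1 nM; substrates PEP 0.5 mM and ADP 0.1 mM. One-hour room-temperature incubation, then coupled luciferase luminescence; 0.5 nM enzyme wells mark activation.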
CHX counter – Cycloheximide Counterscreen for Small Molecule Inhibitors of Shiga Toxin; cell reporter, cycloheximide protein synthesis inhibition counterscreen; max response, %; 300,000 tested, 12% active; AID 2314, 2010; in the data active = max response mostly above about 13%, no sharp cut-off; inactive = mostly below about 14%; note: read at 38.3 µM for the half of the compounds with a filed dose; 0% is about no effect
Tb PYK inh – qHTS of Trypanosoma Brucei Inhibitors; pyruvate kinase (Trypanosoma brucei), Q57TT1; TbPYK enzyme, Kinase-Glo Plus ATP luminescence, 45 min; Potency, µM (titrated, usually from 76.8 µM), inactives show at the highest dose activity, negative = inhibition, usual class: inhibitors; 410,000 tested, 0.12% active; AID 624173, 2012; note: potency is the fitted concentration of half-maximal effect; % is set by controls: 0 for no effect and ±100 for the full control effect; nearly all actives have a fitted effect of over 50% in size
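TbPYK + substrate in 50 mM TEA pH 7.2, 100 mM KCl, 10 mM MgCl2, 0.05% BSA, 0.01% Tween-20; cpd pinned; ADP 130 uM final; 45 min RT; Kinase-Glo Plus 10 min; luminescence endpoint.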
FBPA Giardia inh – qHTS Assay for Inhibitors of Fructose-1,6-bisphosphate Aldolase from Giardia Lamblia | 290,000 tested, 0.71% active | A8B2U2 | purified Giardia FBPA | Potency, µM (series often up to 59.6 µM), for inactives: at the top dose activity, negative = inhibition, actives largely listed as inhibitors; note: potency is the fitted concentration of half-maximal effect; % is set by controls: 0 for no effect and ±100 for the full control effect; nearly all actives have a fitted effect of over 55% in size
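Giardia FBPA (40 nM reagent) was preincubated 10 min at RT with compound (up to 57.5 uM final), then substrate plus GAPDH/TPI/NAD/arsenate coupling system with diaphorase/resazurin was added; resorufin fluorescence (525/598 nm) was read after 20 min.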
* = called active by the depositor; ? = inconclusive; nt = no result shown; [ ] = remark or other dose. The full list was thinned out, with hits kept by preference. Unless noted, calls come from the whole dose curve; as a rule, active = well fitted curve in the direction sought with a large enough effect; inconclusive = small, poorly fitted or top-dose-only effect, or another doubt; inactive = no such curve, though single readings can be large; an effect the other way counts as inactive or inconclusive.

SMILES	Shiga inhibitor	RE007 growth inh	LmPK inh	CHX counter	Tb PYK inh	FBPA Giardia inh
O=C(N/N=C/c1c(O)n(C2CC2)c(=S)[nH]c1=O)c1ccccc1O	26	14%	3%	25*	1%	7%
COc1cccc(-c2nnc(SCc3cccnc3)o2)c1	98*	-17%	-6%	67*	-7%	-9%
CN(Cc1cccc(Cl)c1Cl)C(=O)CCNC(=O)c1ccco1	nt	2%	nt	nt	-5%	nt
O=C(CSc1n[nH]c(=O)[nH]c1=O)N/N=C/c1ccccc1	-4	5%	-1%	-4	-7%	-11%
CC(=O)Nc1ccccc1OCC(=O)c1ccc2c(c1)OCO2	79*	5%	1%	43*	-2%	4%
CO[C@H]1CC[C@@]2(C)[C@@H](CC[C@@H]3[C@@H]2CC[C@@]2(C)[C@H]3C[C@H](C(=O)N[C@@H](CCCN=C(N)N)C(=O)NCC(=O)N[C@@H](CC(=O)O)C(N)=O)O[C@]23CCCO3)C1	nt	17%	nt	nt	1%	nt
Cc1cc(C(F)(F)F)nn1-c1nc(-c2ccccc2)cc(C(F)(F)F)n1	nt	nt	nt	nt	3%	nt
O=C(CCn1c(=O)oc2ccccc21)Nc1ccc2c(c1)OCCO2	80*	-8%	4%	71*	-4%	-9%
CCc1cccc(NC(=O)c2nc(-c3ccncc3)no2)c1	nt	nt	nt	nt	5%	nt
O=C(NCCN1C(=O)S/C(=C\c2cccs2)C1=O)c1ccco1	37	1%	2%	46*	-2%	-2%
CC(C)Cc1cc(C(=O)NCc2cccs2)no1	84*	-3%	-5%	40*	2%	-2%
CCc1ccc(CN(Cc2ccco2)C(=O)COc2ccc(Cl)cc2C)cc1	nt	nt	nt	nt	0%	nt
CCCC(=O)NC(=S)Nc1ccc(N2CCOCC2)c(Cl)c1	44*	-5%	3%	19*	2%	-3%
O=C(Nc1nccc(-c2cccs2)n1)c1cccs1	67*	-16%	-4%	31*	2%	-22%
Cc1ccc(O)c(C=Nc2cc(C)ccc2O)c1	67	-8%	-2%	15*	2%	-22%
Cc1nc(NC(N)=S)sc1C(=O)Nc1ccccc1	-2	-12%	-2%	1	-5%	?
COc1ccc(Cc2cnc(N)s2)cc1	24	15%	4%	5	2%	0%
O=C(Cc1ccccc1[N+](=O)[O-])OCN1C(=O)c2ccccc2C1=O	30	-3%	-9%	18*	-11%	nt
Cc1ccc(C2(C)NC(=O)N(CC(=O)c3ccc(Cl)s3)C2=O)cc1 (configuration not stated)	6	-21%	0%	-3	-7%	0%
Cc1ccc(C)c(N2CCN(CCCNC(=O)c3ccc4nc(N5CCCCC5)sc4c3)CC2)c1	nt	nt	nt	nt	-4%	nt
O=C(COC(=O)CCSc1ccccc1)NCc1ccccc1Cl	43	2%	5%	19*	-12%	1%
COc1ccc(OC)c(-c2cc(C(=O)N/N=C(\C)c3cccnc3)c3ccccc3n2)c1	-8	-8%	7%	1	10%	-8%
O=C(Nc1ccc([N+](=O)[O-])cc1)N1CCc2ccccc2C1	nt	7%	1%	38*	-2%	-3%
CCN(Cc1ccccc1)S(=O)(=O)c1ccccc1Br	nt	6%	nt	nt	4%	nt
NC(=S)Cc1nc(-c2ccc(Cl)cc2)cs1	80*	-5%	1%	29	-10%	-1%
SMILES	Shiga inhibitor	RE007 growth inh	LmPK inh	CHX counter	Tb PYK inh	FBPA Giardia inh
COc1ccc(-c2[nH]ncc2/C=N\NC(=O)c2ccc(C(C)(C)C)cc2)cc1OC	76*	4%	-2%	21*	-3%	-3%
O=c1oc2ccccc2nc1/C=C(O)/C=C/c1ccc(F)cc1	85*	?	-1%	44*	-2%	-22%
N#CC(=C1C=CC(=NO)C(Cl)=C1)c1ccc(Cl)cc1	nt	-10%	nt	nt	-6%	nt
CC(=O)Nc1ccccc1NC(=O)c1ccc2c(c1)OCO2	nt	0%	nt	nt	4%	nt
Cc1nn(C)c(C(=O)N/N=C/c2cc3c(cc2Br)OCO3)c1Br	-4	-1%	0%	-2	4%	9%
CCc1nc2ccc(C(=O)NCc3cc(OC)ccc3OC)cc2nc1CC	nt	nt	nt	nt	2%	nt
CN(C)NC(=S)NC1CCS(=O)(=O)C1 (configuration not stated)	1	0%	-2%	-1	0%	-24%
Cn1cc(-c2csc(C(O)c3ccc(F)c(F)c3)n2)cn1 (configuration not stated)	nt	-1%[18.4 µM]	nt	nt	0%	nt
COc1cccc2ccc(CC(O)(c3ccccc3)c3ccccc3)nc12	nt	-1%	nt	nt	-8%	nt
O=C(c1ccc2ncsc2c1)N1CCN(c2ccccc2Cl)CC1	105*	1%	0%	20*	0%	0%
CCOC(=O)N1CCN(Cc2nc(N)nc(Nc3ccc(OC)cc3)n2)CC1	-18	-6%	-5%	6	-1%	-13%
Cc1cc(-c2nnc(SCc3cccnc3)o2)no1	20	8%	-4%	22	-5%	10%
CCc1cccc(C)c1NC(=O)CN1CCN(S(=O)(=O)c2ccc(C(C)(C)C)cc2)CC1	nt	-1%	nt	nt	10%	nt
CCCCCCN1C=CC(=C2C(=O)c3ccccc3C2=O)C=C1	46*	-14%	?	37*	-2%	-13%
Nc1ccc(Nc2nc(-c3cc4ccccc4oc3=O)cs2)cc1	116*	?	-8%	43*	-2%	-4%
CC(C)(C)c1nn(-c2ccccc2)c2[nH]c(=O)c(CNc3ccc4c(c3)OCCO4)cc12	30	5%	-2%	16*	7%	-29%
Cc1cccc(CNC(=O)Cn2c(-c3cccs3)cc3ccccc32)c1	nt	nt	nt	nt	8%	nt
O=C(NCCc1ccc(Cl)cc1)c1cnccn1	9	11%	5%	17*	1%	-5%
O=C(Nc1nc2c(s1)CCCC2)c1cc(-c2ccc3c(c2)OCO3)nc2ccccc12	39	nt	7%	26*	nt	-8%
O=C(c1ccncc1)N1CCC2(CCN(Cc3ccncc3)CC2)CC1	nt	nt	nt	nt	1%	3%
CC(=O)NC1Sc2ccccc2N=C1c1ccccc1 (configuration not stated)	111*	-20%	?	43*	?	-18%
CCCCN1C(=O)/C(=C2\SC(N3CCCCC3)=NC2=O)c2ccccc21	57*	28%	-12%	26*	1%	-7%
Nc1c(-c2ccc(Cl)cc2)cnc2c(-c3ccc(F)cc3)cnn12	88*	5%	2%	34*	1%	-3%
Cc1ccc(C(=O)Nc2ncc(C)s2)o1	50	-18%	13µM*	35*	-21%	0%
CCOc1ccc2nc(NC(=O)Cc3cccs3)sc2c1	84*	-1%	-9%	40*	-12%	-1%
